Experimental data published in the supplement of paper PMC10849652.
Of roughly 7,900 targets only a part is listed; those with a hit were picked by preference. About 0.6% of all pairs of compound and target were hits.

Key:
Test in all cases: log2 fold change, soluble protein after heating vs DMSO (PISA); higher = thermal stabilisation; K562 cells, 10 uM, 30 min; active = over 0.2 and 3.5 SD of the protein, either way, in both replicates (recomputed)
[1] = compound: CCn1cc(-c2ccnc3[nH]c(-c4cccc(CN(C)C)c4)cc23)c(-c2ccc(NC(=O)N(C)C)cc2)n1
Summary of the method: (§1)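 Soluble protein was quantified by TMTpro 16plex LC-MS/MS after channel sums were equalised. It was obtained as the supernatant after 21,000xg for 90 min from pooled aliquots of K562 cells (2×10^6 cells/mL, 10 μM compound, 30 min) heated for 3 min across 48°C-58°C and extracted in PBS with 0.5% NP-40 at 4°C. Thermal stability values are relative to control samples and come from duplicates. They are given as log2 fold changes.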

[2] = compound: CN1C2=C(C3=C1C(=O)N(N=C3)CC4=CC(=CC=C4)N)SC(=C2)S(=O)C
Summary of the method: as §1

[3] = compound: CN1CCC(CNc2ccc3ncc(-c4cccc(OC(F)(F)F)c4)n3n2)CC1
Summary of the method: as §1

saracatinib = compound: CN1CCN(CCOc2cc(OC3CCOCC3)c3c(Nc4c(Cl)ccc5c4OCO5)ncnc3c2)CC1 [saracatinib]
Summary of the method: as §1

alvocidib = compound: CN1CC[C@H](c2c(O)cc(O)c3c(=O)cc(-c4ccccc4Cl)oc23)[C@H](O)C1 [alvocidib]
Summary of the method: as §1

Tubastatin A = compound: CN1CCc2c(c3ccccc3n2Cc2ccc(C(=O)NO)cc2)C1 [Tubastatin A]
Summary of the method: as §1

[4] = compound: CNc1nc(-c2ccc3c(N)n[nH]c3c2)cc(N2C[C@@H](C(=O)NC3CCCCC3)CC[C@H]2C)n1
Summary of the method: as §1

[5] = compound: CC[C@@H]1C(=O)N(C)c2cnc(Nc3ccc(C(=O)NC4CCN(C)CC4)cc3OC)nc2N1C1CCCC1
Summary of the method: as §1

[6] = compound: CC[C@H](C)N1C=C(C2=C(C=C(C=C21)C3=CN=C(C=C3)N4CCNCC4)C(=O)NCC5=C(C=C(NC5=O)C)C)C
Summary of the method: as §1

epoxomicin = compound: CC[C@H](C)[C@@H](C(=O)N[C@@H]([C@@H](C)O)C(=O)N[C@@H](CC(C)C)C(=O)[C@]1(CO1)C)NC(=O)[C@H]([C@@H](C)CC)N(C)C(=O)C [epoxomicin]
Summary of the method: as §1

[7] = compound: CCn1c(C(=O)N(C2CC2)C2CC2)cc2c3c(ncn3C)c(Nc3cc(C)n(C)n3)nc21
Summary of the method: as §1

[8] = compound: CN(C)CC(=O)Nc1ccc2[nH]c(=O)c3ccccc3c2c1
Summary of the method: as §1

rosiglitazone = compound: CN(CCOC1=CC=C(C=C1)C[C@H]2C(=O)NC(=O)S2)C3=CC=CC=N3 (racemic) [rosiglitazone]
Summary of the method: as §1

sotrastaurin = compound: CN1CCN(c2nc(C3=C(c4c[nH]c5ccccc45)C(=O)NC3=O)c3ccccc3n2)CC1 [sotrastaurin]
Summary of the method: as §1

[9] = compound: CNC(=O)C1=CC=CC=C1NC2=NC(=NC=C2Cl)NC3=C(C=C(C=C3)N4CCOCC4)OC
Summary of the method: as §1

defactinib = compound: CNC(=O)c1ccc(Nc2ncc(C(F)(F)F)c(NCc3nccnc3N(C)S(C)(=O)=O)n2)cc1 [defactinib]
Summary of the method: as §1

rucaparib = compound: CNCc1ccc(-c2[nH]c3cc(F)cc4c3c2CCNC4=O)cc1 [rucaparib]
Summary of the method: as §1

encorafenib = compound: COC(=O)N[C@@H](C)CNc1nccc(-c2cn(C(C)C)nc2-c2cc(Cl)cc(NS(C)(=O)=O)c2F)n1 [encorafenib]
Summary of the method: as §1

[10] = compound: COC(=O)[C@H](CCSC)NC(=O)C1=C(C=C(C=C1)NC[C@H](CS)N)C2=CC=CC=C2
Summary of the method: as §1

volasertib = compound: CC[C@@H]1C(=O)N(C)c2cnc(Nc3ccc(C(=O)N[C@H]4CC[C@H](N5CCN(CC6CC6)CC5)CC4)cc3OC)nc2N1C(C)C [volasertib]
Summary of the method: as §1

Measured: log2 fold change

NA, A0A1W2PSA9
inactive: [1] 0.08 | [2] 0.279 | [3] 0.057 | saracatinib -0.046 | alvocidib 0.168 | Tubastatin A -0.17 | [4] -0.107

NECTIN2 isoform 2 (UniProt Q92692)
Chain of UniProt Q92692 (Q92692 whole entry, looked up): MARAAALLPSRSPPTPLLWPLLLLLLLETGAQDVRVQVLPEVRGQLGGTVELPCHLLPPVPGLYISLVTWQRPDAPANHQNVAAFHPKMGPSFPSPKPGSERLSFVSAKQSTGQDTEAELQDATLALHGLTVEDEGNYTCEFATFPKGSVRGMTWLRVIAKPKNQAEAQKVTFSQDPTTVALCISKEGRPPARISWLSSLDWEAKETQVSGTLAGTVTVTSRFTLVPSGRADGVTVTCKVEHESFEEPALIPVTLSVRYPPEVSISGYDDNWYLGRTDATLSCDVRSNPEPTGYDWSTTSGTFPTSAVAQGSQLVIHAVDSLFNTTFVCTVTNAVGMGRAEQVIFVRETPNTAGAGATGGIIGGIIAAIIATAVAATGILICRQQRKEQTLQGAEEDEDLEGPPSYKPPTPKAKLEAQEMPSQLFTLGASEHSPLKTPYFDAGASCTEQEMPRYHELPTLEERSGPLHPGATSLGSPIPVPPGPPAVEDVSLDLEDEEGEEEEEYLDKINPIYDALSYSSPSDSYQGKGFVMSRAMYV
inactive: [5] 0.175 | [6] 0.106 | epoxomicin -0.132 | [7] 0.05 | [1] -0.104 | [8] -0.063 | rosiglitazone -0.151 | [2] -0.146 | [3] 0.318 | saracatinib 0.188 | sotrastaurin 0.288 | [9] 0.062 | defactinib 0.11 | rucaparib -0.039 | [4] 0.158 | encorafenib 0.077 | [10] 0.049

NA, A0A494C071
inactive: [6] 0.38 | epoxomicin -0.11 | [1] 0.189 | [8] -0.122 | rosiglitazone 0.125 | [2] -0.028 | saracatinib 0.033 | alvocidib 0.062 | Tubastatin A -0.197 | defactinib 0.044 | rucaparib -0.359 | [4] -0.062 | encorafenib 0.027 | [10] 0.124
active: [5] -1.54 | [3] -1.73

NOLC1 isoform 3 (UniProt Q14978)
Chain of UniProt Q14978 (Q14978 whole entry, looked up): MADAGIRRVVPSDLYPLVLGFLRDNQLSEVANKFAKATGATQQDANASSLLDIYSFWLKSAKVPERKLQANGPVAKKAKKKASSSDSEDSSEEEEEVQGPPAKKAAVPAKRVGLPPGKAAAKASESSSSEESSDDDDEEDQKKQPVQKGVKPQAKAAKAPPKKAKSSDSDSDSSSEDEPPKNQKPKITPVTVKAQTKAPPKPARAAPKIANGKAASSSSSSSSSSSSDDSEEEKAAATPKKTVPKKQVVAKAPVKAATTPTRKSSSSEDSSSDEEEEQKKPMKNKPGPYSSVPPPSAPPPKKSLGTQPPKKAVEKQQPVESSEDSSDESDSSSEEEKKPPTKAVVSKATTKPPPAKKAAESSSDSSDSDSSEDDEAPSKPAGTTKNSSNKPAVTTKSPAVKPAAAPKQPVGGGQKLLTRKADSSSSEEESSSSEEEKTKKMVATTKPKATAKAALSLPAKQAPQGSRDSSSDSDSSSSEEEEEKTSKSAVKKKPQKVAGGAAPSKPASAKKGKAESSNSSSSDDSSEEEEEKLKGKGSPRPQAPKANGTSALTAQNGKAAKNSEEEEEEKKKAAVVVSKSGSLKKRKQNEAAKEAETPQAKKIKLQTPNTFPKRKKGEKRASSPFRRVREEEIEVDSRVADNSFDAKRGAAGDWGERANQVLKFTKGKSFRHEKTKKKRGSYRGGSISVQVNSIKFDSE
inactive: [7] -0.275 | alvocidib 0.083 | [9] 0.018

NEU3 isoform 2 (UniProt Q9UQ49)
Chain of UniProt Q9UQ49 (Q9UQ49 whole entry, looked up): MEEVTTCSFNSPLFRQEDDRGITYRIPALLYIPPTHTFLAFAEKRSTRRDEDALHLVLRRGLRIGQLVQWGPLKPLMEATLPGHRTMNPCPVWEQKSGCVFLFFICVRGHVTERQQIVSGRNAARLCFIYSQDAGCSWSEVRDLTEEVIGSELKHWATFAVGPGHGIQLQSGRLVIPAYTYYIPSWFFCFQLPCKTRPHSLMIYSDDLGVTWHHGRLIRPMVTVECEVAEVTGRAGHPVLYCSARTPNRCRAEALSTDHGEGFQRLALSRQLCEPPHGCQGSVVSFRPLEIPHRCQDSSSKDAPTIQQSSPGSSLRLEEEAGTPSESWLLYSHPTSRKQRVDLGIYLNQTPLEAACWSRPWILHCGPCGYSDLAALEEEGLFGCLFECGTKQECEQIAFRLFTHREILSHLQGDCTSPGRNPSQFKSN
inactive: volasertib -0.158 | [7] -0.074 | sotrastaurin 0.004 | [9] 0.091

NDUFA7 (UniProt M0R0N0)
inactive: [7] -0.017 | [8] -0.092 | rosiglitazone 0.081 | sotrastaurin 0.201 | [9] -0.195 | defactinib 0.076 | [10] 0.093

NIPSNAP2 (UniProt C9J7B1)
inactive: rosiglitazone -0.065 | sotrastaurin -0.073

OAF (UniProt Q86UD1)
Chain of UniProt Q86UD1 (Q86UD1 whole entry, looked up): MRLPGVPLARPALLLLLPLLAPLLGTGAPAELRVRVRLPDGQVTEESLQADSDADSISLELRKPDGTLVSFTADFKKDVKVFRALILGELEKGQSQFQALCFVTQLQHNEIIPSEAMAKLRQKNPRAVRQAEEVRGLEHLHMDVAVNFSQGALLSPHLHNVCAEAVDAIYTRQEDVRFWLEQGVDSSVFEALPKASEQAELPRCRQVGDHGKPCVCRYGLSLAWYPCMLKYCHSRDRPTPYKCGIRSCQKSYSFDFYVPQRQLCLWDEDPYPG
inactive: [7] -0.087 | sotrastaurin 0.139 | [9] 0.043

MITF (UniProt O75030)
Chain of UniProt O75030 (O75030 whole entry, looked up): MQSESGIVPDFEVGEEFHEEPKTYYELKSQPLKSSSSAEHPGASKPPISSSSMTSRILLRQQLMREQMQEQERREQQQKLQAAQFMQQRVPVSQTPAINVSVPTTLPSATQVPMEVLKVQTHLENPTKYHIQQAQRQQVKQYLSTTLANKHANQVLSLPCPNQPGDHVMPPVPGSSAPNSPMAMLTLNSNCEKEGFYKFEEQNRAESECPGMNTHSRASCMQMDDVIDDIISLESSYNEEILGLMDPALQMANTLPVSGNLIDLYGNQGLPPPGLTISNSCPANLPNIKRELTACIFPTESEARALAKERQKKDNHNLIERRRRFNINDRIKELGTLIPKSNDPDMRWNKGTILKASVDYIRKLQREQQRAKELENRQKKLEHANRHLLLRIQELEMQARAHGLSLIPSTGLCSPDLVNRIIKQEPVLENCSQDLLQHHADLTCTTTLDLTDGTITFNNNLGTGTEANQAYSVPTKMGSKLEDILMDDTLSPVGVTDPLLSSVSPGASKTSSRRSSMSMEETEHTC
inactive: [5] 0.014 | [6] 0.02 | [7] -0.051 | [1] 0.044 | [8] -0.231 | [3] -0.046 | sotrastaurin -0.08 | [9] 0.034 | defactinib 0.111 | rucaparib -0.186 | encorafenib -0.058 | [10] 0.064

NAP1L1 (UniProt B7Z9C2)
inactive: [5] -0.118 | [6] -0.008 | [7] -0.132 | [1] 0 | [8] -0.244 | rosiglitazone 0.146 | [2] -0.053 | [3] -0.152 | saracatinib -0.168 | [9] 0.041 | defactinib -0.117 | rucaparib -0.041 | [4] -0.706 | encorafenib -0.114 | [10] -0.007

MPHOSPH8 isoform 2 (UniProt Q99549)
inactive: volasertib 0.012 | epoxomicin 0.16 | [8] -0.093 | [2] 0.058 | saracatinib 0.088 | sotrastaurin 0.018 | alvocidib 0.005 | Tubastatin A 0 | defactinib 0.015 | [4] -0.064 | [10] 0.013

MSANTD2 (UniProt Q6P1R3)
Chain of UniProt Q6P1R3 (Q6P1R3 whole entry, looked up): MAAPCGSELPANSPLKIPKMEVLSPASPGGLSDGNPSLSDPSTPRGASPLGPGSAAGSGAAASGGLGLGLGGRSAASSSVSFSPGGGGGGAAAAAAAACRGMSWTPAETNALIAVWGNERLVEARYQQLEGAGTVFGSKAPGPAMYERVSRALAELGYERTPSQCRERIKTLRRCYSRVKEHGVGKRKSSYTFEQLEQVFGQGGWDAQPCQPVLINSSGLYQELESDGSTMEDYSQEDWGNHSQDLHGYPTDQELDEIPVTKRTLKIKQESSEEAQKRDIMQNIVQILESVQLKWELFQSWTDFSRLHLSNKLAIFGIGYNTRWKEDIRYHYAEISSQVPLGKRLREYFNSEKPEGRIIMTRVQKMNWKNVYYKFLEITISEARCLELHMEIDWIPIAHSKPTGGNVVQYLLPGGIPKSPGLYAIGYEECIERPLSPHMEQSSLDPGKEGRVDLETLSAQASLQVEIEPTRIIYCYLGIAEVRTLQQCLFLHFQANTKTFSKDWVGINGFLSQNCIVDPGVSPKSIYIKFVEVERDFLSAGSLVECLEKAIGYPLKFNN
inactive: [5] -0.071 | epoxomicin -0.273 | [8] 0.004 | [2] 0.13 | saracatinib -0.248 | sotrastaurin 0.105 | Tubastatin A 0.032 | defactinib -0.113 | rucaparib -0.32 | [4] 0.03 | encorafenib -0.067 | [10] -0.01

NA isoform 3 (UniProt Q4G0T1)
inactive: volasertib -0.051 | [6] 0.026 | [7] 0.004 | [8] -0.019 | rosiglitazone 0.008 | [2] -0.008 | saracatinib -0.011 | sotrastaurin 0.035 | alvocidib 0.039 | Tubastatin A 0.04 | [9] 0.007 | defactinib 0.034 | [4] -0.053 | [10] -0.001

NA (UniProt J3KR12)
inactive: [6] -0.021 | epoxomicin 0.079 | rosiglitazone 0.148

MORC2 (UniProt Q9Y6X9)
active: volasertib -0.8
inactive: epoxomicin 0.118 | [7] -0.347 | rosiglitazone 0.106 | [9] 0.124

NKTR (UniProt P30414)
Chain of UniProt P30414 (P30414 whole entry, looked up): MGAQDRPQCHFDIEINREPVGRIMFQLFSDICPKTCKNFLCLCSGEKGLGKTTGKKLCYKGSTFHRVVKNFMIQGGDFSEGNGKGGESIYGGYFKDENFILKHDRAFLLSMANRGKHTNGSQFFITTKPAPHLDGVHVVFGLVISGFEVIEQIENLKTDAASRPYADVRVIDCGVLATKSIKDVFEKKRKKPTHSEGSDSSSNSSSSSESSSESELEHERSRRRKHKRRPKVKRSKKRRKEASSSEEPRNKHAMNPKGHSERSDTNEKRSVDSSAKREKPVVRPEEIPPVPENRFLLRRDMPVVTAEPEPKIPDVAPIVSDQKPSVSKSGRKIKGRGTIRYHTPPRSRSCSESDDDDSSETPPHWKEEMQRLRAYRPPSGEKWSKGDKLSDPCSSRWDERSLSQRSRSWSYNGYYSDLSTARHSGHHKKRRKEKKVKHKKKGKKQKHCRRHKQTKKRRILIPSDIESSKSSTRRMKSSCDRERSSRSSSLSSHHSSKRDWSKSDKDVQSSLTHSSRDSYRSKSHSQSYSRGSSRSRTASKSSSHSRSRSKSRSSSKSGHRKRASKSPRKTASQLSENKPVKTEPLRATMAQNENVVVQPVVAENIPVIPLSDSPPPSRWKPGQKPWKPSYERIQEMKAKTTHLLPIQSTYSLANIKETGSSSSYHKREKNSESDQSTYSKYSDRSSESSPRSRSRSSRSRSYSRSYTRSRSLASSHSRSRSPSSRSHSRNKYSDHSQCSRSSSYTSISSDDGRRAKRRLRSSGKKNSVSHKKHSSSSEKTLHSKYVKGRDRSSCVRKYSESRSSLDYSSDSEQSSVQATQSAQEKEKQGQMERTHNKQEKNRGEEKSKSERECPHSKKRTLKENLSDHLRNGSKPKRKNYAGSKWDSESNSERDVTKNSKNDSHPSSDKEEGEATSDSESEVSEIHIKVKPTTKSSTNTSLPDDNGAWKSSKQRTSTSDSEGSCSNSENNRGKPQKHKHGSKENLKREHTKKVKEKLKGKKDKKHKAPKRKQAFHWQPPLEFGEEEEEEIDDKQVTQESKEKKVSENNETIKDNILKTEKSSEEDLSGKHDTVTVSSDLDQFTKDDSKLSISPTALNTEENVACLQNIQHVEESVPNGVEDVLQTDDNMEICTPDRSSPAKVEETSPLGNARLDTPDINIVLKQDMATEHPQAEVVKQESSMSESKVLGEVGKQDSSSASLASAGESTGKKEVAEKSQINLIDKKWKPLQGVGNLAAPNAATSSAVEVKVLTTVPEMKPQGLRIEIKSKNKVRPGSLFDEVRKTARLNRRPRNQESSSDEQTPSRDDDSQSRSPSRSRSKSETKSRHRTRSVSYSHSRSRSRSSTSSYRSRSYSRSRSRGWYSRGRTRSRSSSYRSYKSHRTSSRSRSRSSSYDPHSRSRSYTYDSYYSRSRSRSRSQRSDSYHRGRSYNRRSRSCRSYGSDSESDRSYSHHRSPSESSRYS
active: [9] 0.939
inactive: volasertib -0.152 | [7] -0.102 | rosiglitazone 0.39

OPHN1 (UniProt O60890)
inactive: [5] 0.036 | [6] -0.016 | epoxomicin 0.043 | [7] -0.019 | [1] -0.143 | rosiglitazone 0.121 | [2] 0.108 | [3] -0.095 | saracatinib -0.033 | sotrastaurin 0.011 | alvocidib 0.094 | Tubastatin A -0.008 | [9] -0.036 | rucaparib -0.011 | [4] -0.01 | encorafenib 0.038

NDFIP1 (UniProt Q9BT67)
Chain of UniProt Q9BT67 (Q9BT67 whole entry, looked up): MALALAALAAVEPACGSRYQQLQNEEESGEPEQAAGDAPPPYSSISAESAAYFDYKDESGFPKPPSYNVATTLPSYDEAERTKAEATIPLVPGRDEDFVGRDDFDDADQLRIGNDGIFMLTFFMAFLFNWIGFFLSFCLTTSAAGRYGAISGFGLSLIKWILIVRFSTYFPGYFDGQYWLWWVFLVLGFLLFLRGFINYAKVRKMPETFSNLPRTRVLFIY
inactive: [5] 0.211 | [6] -0.2 | epoxomicin 0.102 | [7] 0.056 | [1] 0.224 | [8] 0.152 | rosiglitazone 0.108 | [2] 0.175 | [3] -0.062 | saracatinib -0.274 | sotrastaurin -0.028 | alvocidib -0.088 | Tubastatin A 0.056 | [9] 0.124 | defactinib 0.015 | rucaparib 0.286 | [4] -0.187 | encorafenib -0.001 | [10] -0.115

NUDT7 (UniProt P0C024)
Chain of UniProt P0C024 (P0C024 whole entry, looked up): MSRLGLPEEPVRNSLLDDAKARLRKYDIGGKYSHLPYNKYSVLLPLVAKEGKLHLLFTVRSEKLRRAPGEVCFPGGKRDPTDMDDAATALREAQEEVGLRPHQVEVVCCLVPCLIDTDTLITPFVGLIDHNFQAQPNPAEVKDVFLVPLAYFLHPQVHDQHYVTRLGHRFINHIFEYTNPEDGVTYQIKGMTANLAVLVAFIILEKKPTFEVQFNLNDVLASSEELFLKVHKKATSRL
inactive: [6] 0.187 | epoxomicin -0.067 | [7] 0.058 | [1] -0.055 | rosiglitazone 0.038 | [3] 0.322 | sotrastaurin 0.035 | Tubastatin A -0.045 | [9] 0.052

OSBPL2 (UniProt Q9H1P3)
inactive: volasertib 0.025 | alvocidib -0.197

PAFAH2 (UniProt Q99487)
inactive: volasertib -0.058 | [7] -0.328 | [8] 0.005 | rosiglitazone 0.082 | [2] -0.059 | saracatinib 0.023 | sotrastaurin -0.074 | alvocidib -0.112 | Tubastatin A -0.196 | [9] -0.179 | defactinib -0.093 | [4] -0.133 | [10] -0.067
